Source: the supplement of paper PMC9446081
± gives the standard deviation of the averaged measurements.

Tests used:
Experiment in all cases: relative enzymatic activity vs untreated control (fraction); higher = less inhibition
Conditions in all cases: 100 µM; incubation time: 2 h at 37 C
DNA gyrase = tested on: DNA gyrase
Method: (§1)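 In vitro enzymatic inhibition assays (ProFoldin kits) for 12 purified essential E. coli enzymes or complexes, each treated with 218 active antibacterial compounds at 100 µM for 2 h at 37°C. Read-outs were fluorescence or absorbance (phosphate detection, dye binding), converted to activity via standard curves and expressed relative to untreated DMSO controls.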

DNA helicase = DNA helicase (UniProt P0ACB1)
Chain of DNA helicase (P0ACB1 whole entry): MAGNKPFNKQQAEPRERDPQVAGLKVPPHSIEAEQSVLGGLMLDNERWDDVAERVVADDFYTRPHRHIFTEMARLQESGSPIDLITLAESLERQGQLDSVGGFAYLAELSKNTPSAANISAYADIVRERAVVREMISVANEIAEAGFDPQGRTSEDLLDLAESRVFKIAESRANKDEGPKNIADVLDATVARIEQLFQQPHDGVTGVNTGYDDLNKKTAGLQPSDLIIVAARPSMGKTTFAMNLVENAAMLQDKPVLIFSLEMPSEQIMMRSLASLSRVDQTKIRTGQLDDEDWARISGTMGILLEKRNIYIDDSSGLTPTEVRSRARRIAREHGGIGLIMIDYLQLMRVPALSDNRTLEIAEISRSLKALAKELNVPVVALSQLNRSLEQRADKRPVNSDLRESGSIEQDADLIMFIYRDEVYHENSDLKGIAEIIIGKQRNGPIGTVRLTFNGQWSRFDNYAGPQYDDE
Method: as §1

DNA ligase = DNA ligase (UniProt B1XA82)
Chain of DNA ligase (B1XA82 whole entry): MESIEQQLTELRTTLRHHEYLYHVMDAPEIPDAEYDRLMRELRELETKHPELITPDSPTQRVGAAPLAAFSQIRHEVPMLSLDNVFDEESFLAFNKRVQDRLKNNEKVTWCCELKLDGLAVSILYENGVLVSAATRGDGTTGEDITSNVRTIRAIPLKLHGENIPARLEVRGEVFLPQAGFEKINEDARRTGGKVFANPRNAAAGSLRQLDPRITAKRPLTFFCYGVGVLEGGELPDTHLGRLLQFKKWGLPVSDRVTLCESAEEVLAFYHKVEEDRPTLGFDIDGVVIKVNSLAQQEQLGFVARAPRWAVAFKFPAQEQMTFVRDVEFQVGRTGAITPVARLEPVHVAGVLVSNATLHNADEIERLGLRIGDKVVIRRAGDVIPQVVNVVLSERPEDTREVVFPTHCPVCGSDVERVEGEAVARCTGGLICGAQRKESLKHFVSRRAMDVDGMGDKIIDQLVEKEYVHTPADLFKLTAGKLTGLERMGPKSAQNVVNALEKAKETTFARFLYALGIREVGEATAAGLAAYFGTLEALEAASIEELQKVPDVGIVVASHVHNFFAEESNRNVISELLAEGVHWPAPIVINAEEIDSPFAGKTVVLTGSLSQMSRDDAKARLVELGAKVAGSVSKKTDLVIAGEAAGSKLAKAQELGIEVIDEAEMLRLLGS
Method: as §1

DNA polymerase = DNA polymerase (UniProt P10443)
Chain of DNA polymerase (P10443 whole entry): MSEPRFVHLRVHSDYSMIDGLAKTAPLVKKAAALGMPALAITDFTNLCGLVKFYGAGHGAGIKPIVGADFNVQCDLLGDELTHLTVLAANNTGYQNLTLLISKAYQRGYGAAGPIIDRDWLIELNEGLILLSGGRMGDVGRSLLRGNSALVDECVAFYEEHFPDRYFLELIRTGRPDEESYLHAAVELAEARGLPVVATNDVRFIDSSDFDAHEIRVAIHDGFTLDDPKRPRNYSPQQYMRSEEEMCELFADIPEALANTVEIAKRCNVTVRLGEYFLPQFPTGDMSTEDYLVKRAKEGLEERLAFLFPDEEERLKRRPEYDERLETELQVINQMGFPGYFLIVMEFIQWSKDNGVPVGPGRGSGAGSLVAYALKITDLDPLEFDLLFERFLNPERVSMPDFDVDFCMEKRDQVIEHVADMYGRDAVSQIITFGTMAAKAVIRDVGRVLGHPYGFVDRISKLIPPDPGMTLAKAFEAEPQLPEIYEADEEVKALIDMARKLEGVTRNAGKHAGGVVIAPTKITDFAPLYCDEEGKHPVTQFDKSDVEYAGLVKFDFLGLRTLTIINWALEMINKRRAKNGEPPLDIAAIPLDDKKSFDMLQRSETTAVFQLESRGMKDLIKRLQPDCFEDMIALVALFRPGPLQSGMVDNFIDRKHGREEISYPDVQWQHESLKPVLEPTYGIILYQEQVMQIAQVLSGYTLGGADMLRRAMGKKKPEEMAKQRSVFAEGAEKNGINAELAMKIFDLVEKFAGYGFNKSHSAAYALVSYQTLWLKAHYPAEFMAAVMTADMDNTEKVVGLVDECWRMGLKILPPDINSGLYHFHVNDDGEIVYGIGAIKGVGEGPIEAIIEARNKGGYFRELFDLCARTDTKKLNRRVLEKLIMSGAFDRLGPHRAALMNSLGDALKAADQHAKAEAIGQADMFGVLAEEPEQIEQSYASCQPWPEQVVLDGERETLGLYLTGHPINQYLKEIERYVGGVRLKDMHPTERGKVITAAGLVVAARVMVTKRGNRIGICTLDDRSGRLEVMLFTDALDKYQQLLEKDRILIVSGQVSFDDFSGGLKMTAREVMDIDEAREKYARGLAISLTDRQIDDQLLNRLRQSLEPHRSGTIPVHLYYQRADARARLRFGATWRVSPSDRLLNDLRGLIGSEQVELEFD
Method: as §1

DNA primase = DNA primase (UniProt P0ABS7)
Chain of DNA primase (P0ABS7 whole entry): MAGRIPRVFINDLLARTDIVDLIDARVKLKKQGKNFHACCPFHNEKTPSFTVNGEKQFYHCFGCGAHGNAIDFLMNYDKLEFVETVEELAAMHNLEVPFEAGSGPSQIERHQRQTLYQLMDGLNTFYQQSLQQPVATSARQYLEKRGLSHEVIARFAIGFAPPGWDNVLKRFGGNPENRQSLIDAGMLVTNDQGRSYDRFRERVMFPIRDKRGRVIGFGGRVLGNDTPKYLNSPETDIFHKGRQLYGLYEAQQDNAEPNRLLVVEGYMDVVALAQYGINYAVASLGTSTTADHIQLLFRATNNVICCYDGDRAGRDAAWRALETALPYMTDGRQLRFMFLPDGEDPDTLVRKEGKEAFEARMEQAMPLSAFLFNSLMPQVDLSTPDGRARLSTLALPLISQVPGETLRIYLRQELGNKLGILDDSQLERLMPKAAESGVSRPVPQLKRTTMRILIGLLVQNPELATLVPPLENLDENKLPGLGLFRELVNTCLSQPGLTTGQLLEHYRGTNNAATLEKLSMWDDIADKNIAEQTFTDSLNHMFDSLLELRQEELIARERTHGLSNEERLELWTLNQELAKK
Method: as §1

GlmU = GlmU (UniProt A7ZTU1)
Chain of GlmU (A7ZTU1 whole entry, looked up): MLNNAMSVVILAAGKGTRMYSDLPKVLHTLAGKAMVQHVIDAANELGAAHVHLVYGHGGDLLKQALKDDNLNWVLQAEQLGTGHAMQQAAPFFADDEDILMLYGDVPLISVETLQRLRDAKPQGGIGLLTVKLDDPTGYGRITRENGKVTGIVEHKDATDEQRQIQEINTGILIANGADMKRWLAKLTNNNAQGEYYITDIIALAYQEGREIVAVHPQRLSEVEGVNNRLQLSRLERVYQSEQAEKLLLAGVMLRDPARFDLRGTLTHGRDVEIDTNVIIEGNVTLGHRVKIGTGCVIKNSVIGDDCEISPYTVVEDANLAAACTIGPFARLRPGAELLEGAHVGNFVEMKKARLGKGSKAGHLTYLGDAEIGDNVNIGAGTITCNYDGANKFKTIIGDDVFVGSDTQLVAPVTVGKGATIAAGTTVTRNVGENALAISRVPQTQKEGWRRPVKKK
Method: as §1

Guanlyate kinase = Guanlyate kinase (UniProt Q0TBG1)
Chain of Guanlyate kinase (Q0TBG1 whole entry): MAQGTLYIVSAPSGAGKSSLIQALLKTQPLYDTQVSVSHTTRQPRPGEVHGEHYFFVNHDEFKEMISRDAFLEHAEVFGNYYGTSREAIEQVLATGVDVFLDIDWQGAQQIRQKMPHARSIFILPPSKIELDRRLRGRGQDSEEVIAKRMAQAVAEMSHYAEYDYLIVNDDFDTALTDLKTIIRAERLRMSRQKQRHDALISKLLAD
Method: as §1

MurA = MurA (UniProt Q3YX52)
Chain of MurA (Q3YX52 whole entry): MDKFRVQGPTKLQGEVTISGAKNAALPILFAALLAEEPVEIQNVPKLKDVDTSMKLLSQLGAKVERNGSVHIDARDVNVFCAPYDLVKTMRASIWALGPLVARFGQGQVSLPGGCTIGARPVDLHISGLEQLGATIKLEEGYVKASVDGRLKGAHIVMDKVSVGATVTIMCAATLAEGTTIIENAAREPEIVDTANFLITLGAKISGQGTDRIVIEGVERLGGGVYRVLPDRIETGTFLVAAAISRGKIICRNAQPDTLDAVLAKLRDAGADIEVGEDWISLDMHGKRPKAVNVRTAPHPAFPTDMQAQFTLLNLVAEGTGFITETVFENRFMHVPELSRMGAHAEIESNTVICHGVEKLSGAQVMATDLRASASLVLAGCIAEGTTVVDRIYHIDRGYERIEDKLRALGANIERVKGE
Method: as §1

MurD = molecular target: T1, MurD (UniProt P14900)
T1 sequence (whole entry): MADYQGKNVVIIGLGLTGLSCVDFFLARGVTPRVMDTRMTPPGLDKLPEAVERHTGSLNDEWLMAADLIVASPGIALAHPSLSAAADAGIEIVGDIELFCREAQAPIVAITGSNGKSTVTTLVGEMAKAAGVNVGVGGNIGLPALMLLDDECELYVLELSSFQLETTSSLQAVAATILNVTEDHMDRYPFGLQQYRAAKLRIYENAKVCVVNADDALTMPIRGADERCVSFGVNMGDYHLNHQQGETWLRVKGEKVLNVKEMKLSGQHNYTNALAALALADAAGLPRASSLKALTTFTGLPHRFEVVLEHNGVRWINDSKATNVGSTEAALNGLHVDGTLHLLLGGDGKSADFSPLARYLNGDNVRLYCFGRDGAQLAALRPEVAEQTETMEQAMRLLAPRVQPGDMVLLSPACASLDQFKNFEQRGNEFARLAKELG
Method: as §1

MurF = molecular target: T2, MurF (UniProt P11880)
T2 sequence (whole entry): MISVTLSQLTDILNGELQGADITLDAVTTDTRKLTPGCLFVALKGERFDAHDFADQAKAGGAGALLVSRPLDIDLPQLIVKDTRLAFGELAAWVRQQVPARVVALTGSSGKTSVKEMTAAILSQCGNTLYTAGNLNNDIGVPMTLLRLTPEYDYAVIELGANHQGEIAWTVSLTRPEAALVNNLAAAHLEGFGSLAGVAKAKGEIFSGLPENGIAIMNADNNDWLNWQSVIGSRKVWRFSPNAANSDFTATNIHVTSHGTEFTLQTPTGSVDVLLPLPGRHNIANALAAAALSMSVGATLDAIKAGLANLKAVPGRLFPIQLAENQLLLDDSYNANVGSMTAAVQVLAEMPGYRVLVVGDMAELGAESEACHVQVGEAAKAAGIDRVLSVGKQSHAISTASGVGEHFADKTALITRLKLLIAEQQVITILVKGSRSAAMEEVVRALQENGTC
Method: as §1

RNA polymerase = tested on: RNA polymerase
Method: as §1

| SMILES | relative enzymatic activity (DNA gyrase) | relative enzymatic activity (DNA helicase) | relative enzymatic activity (DNA ligase) | relative enzymatic activity (DNA polymerase) | relative enzymatic activity (DNA primase) | relative enzymatic activity (GlmU) | relative enzymatic activity (Guanlyate kinase) | relative enzymatic activity (MurA) | relative enzymatic activity (MurD) | relative enzymatic activity (MurF) | relative enzymatic activity (RNA polymerase) |
| --- | --- | --- | --- | --- | --- | --- | --- | --- | --- | --- | --- |
| C=CC1=C(C(=O)O)N2C(=O)C(NC(=O)C(=NO)c3csc(N)n3)C2SC1 (stereo not drawn) | 0.393 ± 0.35 | 0.553 ± 0.15 | 1.19 ± 0.35 | 1.06 ± 0.12 | 0.8619 ± 0.0016 | 0.976 ± 0.068 | 0.917 ± 0.087 | 0.127 ± 0.04 | 0.596 ± 0.39 | 0.968 ± 0.27 | 0.768 ± 0.033 |
| CC1CCc2c(N3CCC(O)CC3)c(F)cc3c(=O)c(C(=O)O)cn1c23 (stereo not drawn) | 0.0257 ± 0.036 | 0.552 ± 0.1 | 0.916 ± 0.018 | 1.19 ± 0.29 | 0.8373 ± 0.0067 | 0.9778 ± 0.0021 | 0.957 ± 0.071 | 0.8065 ± 0.0039 | 0.566 ± 0.37 | 1.102 ± 0.0015 | 0.85 ± 0.059 |
| CN(C)c1cc(CNCC(C)(C)C)c(O)c2c1C[C@H]1C[C@H]3[C@H](N(C)C)C(=O)[C@H](C(N)=O)C(=O)[C@@]3(O)C(=O)[C@@H]1C2=O | 0.256 ± 0.0049 | 0.355 ± 0.04 | 0.862 ± 0.018 | 1.09 ± 0.3 | 0.671 ± 0.07 | 0.9877 ± 0.0037 | 0.49613 ± 0.0003 | 0.133 ± 0.025 | 0.578 ± 0.38 | 1.23 ± 0.068 | 0.289 ± 0.1 |
| CC(C)(C)CC(C)(C)c1ccc(OCCOCC[N+](C)(C)Cc2ccccc2)cc1.[Cl-] | 0.0482 ± 0.068 | 0.0168 ± 0.00082 | 0.917 ± 0.17 | 0.4 ± 0.06 | 0.709 ± 0.21 | 0.121 ± 0.031 | 0.439 ± 0.06 | 0.0623 ± 0.0083 | 0.114 ± 0.033 | 0.193 ± 0.035 | 0.838 ± 0.16 |
| Cc1ccc(S(=O)(=O)O)cc1.NC1CCN(c2nc3c(cc2F)c(=O)c(C(=O)O)cn3-c2ccc(F)cc2F)C1.O (stereo not drawn) | 1.41 ± 0.49 | 0.509 ± 0.054 | 1.02 ± 0.043 | 1.15 ± 0.22 | 0.892 ± 0.035 | 0.991 ± 0.05 | 0.699 ± 0.11 | 0.644 ± 0.029 | 0.935 ± 0.86 | 1.01 ± 0.21 | 0.771 ± 0.031 |
| CC(C)[C@@H](CC[C@@H](C)[C@H]1CC[C@H]2[C@@H]3[C@H](O)C[C@H]4C[C@@H](NCCCNCCCCNCCCN)CC[C@]4(C)[C@H]3CC[C@]12C)OS(=O)(=O)O | 1.18 ± 0.2 | 0.0588 ± 0.066 | 0.674 ± 0.096 | 0.126 ± 0.02 | 0.419 ± 0.016 | 0.813 ± 0.091 | 0.334 ± 0.028 | 0.187 ± 0.029 | 0.59 ± 0.41 | 1.03 ± 0.027 | 0.146 ± 0.0049 |
| C[C@H]1COc2c(C3(N)CC3)c(F)cc3c(=O)c(C(=O)O)cn1c23 | 0.0356 ± 0.05 | 0.447 ± 0.079 | 0.801 ± 0.074 | 0.5 ± 0.7 | 0.8435 ± 0.0058 | 0.995 ± 0.012 | 0.991 ± 0.021 | 0.619 ± 0.16 | 0.578 ± 0.38 | 0.946 ± 0.25 | 0.861 ± 0.087 |
| CO/N=C(\C(=O)N[C@@H]1C(=O)N2C(C(=O)O)=C(C[n+]3ccn4ncccc43)CS[C@H]12)c1nsc(N)n1 | 0.675 ± 0.49 | 0.625 ± 0.3 | 0.891 ± 0.17 | 1.14 ± 0.26 | 0.77 ± 0.018 | 0.999 ± 0.0029 | 0.949 ± 0.069 | 0.305 ± 0.13 | 0.591 ± 0.38 | 0.909 ± 0.24 | 0.8278 ± 0.0046 |
| O=C(NO)c1cn(-c2cccc(C(=O)N3CCC4(CC3)C(=O)NCN4c3ccccc3)c2)nn1 | ≤ 0 | 0.0673 ± 0.0027 | 0.205 ± 0.025 | 0.00452 ± 0.00034 | ≤ 0 | 0.656 ± 0.088 | ≤ 0 | 0.245 ± 0.072 | 0.36 ± 0.22 | 0.634 ± 0.13 | 0.00747 ± 0.0021 |
| CCCCCCCCCCCCCCCC[N+](C)(C)Cc1ccccc1.[Cl-] | 0.3954 ± 0.003 | 0.0157 ± 0.00047 | 0.183 ± 0.12 | 0.0334 ± 0.0085 | 0.27 ± 0.0085 | 0.115 ± 0.0013 | 0.0243 ± 0.0088 | 0.032 ± 0.0013 | 0.0872 ± 0.0094 | 0.156 ± 0.061 | 0.133 ± 0.018 |
| NCC1OC(OC2C(N)CC(N)C(OC3OC(CO)C(O)C(N)C3O)C2O)C(N)CC1O (stereo not drawn) | 1.2 ± 0.12 | 0.45 ± 0.37 | 1.02 ± 0.084 | 1.33 ± 0.47 | 0.71 ± 0.18 | 0.979 ± 0.048 | 1 ± 0.013 | 0.82 ± 0.12 | 0.611 ± 0.4 | 0.932 ± 0.15 | 0.809 ± 0.04 |
| CN(C)C1C(O)=C(C(N)=O)C(=O)C2(O)C(O)=C3C(=O)c4c(O)ccc(Cl)c4C(C)(O)C3CC12.Cl (stereo not drawn) | 1.15 ± 0.17 | 0.47 ± 0.023 | 1.03 ± 0.23 | 1.35 ± 0.47 | 0.707 ± 0.21 | 0.974 ± 0.048 | 0.961 ± 0.076 | 0.767 ± 0.014 | 0.584 ± 0.37 | 0.93 ± 0.17 | 0.822 ± 0.027 |
| CN1CCN(c2c(F)cc3c(=O)c(C(=O)O)cn(CCF)c3c2F)CC1 | 0.024 ± 0.034 | 0.746 ± 0.23 | 1.37 ± 0.041 | 1.28 ± 0.3 | 0.722 ± 0.21 | 1.16 ± 0.2 | 0.94 ± 0.085 | 0.748 ± 0.029 | 0.591 ± 0.39 | 0.984 ± 0.22 | 1.05 ± 0.31 |
| COC12C(COC(N)=O)C3=C(C(=O)C(C)=C(N)C3=O)N1CC1NC12 (stereo not drawn) | 1.01 ± 0.063 | 0.964 ± 0.15 | 1.03 ± 0.025 | 1.31 ± 0.47 | 0.728 ± 0.2 | 1.02 ± 0.018 | 1.05 ± 0.032 | 0.264 ± 0.12 | 0.589 ± 0.41 | 1.01 ± 0.23 | 0.882 ± 0.01 |
| O=C1NCCN1c1ncc([N+](=O)[O-])s1 | 0.684 ± 0.55 | 0.564 ± 0.22 | 0.852 ± 0.12 | 1.16 ± 0.25 | 0.839 ± 0.018 | 0.982 ± 0.011 | 0.863 ± 0.052 | 0.658 ± 0.11 | 0.628 ± 0.47 | 0.389 ± 0.55 | 0.792 ± 0.11 |
| Cc1c(N)nc([C@H](CC(N)=O)NC[C@H](N)C(N)=O)nc1C(=O)N[C@H](C(=O)N[C@H](C)[C@@H](O)[C@H](C)C(=O)N[C@H](C(=O)NCCc1nc(-c2nc(C(=O)NCCCNCCCCN)cs2)cs1)[C@@H](C)O)[C@@H](O[C@@H]1O[C@@H](CO)[C@@H](O)[C@H](O)[C@@H]1O[C@@H]1O[C@H](CO)[C@@H](O)[C@H](OC(N)=O)[C@@H]1O)c1c[nH]cn1 | 0.0474 ± 0.067 | 0.732 ± 0.39 | 0.811 ± 0.15 | 0.308 ± 0.022 | 0.762 ± 0.041 | 0.988 ± 0.023 | 0.871 ± 0.084 | 0.872 ± 0.13 | 0.622 ± 0.4 | 0.281 ± 0.39 | 0.75 ± 0.034 |
| CCN1CCN(C(=O)NC(C(=O)NC2C(=O)N3C(C(=O)O)=C(CSc4nnnn4C)CSC23)c2ccc(O)cc2)C(=O)C1=O (stereo not drawn) | 0.414 ± 0.27 | 0.636 ± 0.11 | 1.35 ± 0.11 | 1.23 ± 0.34 | 0.673 ± 0.16 | 1.09 ± 0.17 | 0.828 ± 0.076 | 0.0994 ± 0.0088 | 0.546 ± 0.35 | 0.965 ± 0.23 | 0.96 ± 0.2 |
| Cc1cn([C@H]2C[C@H](N=[N+]=[N-])[C@@H](CO)O2)c(=O)[nH]c1=O | 0.52 ± 0.49 | 0.626 ± 0.26 | 0.932 ± 0.15 | 1.04 ± 0.19 | 0.733 ± 0.041 | 0.944 ± 0.04 | 0.885 ± 0.024 | 0.712 ± 0.092 | 0.491 ± 0.63 | 0.944 ± 0.18 | 0.778 ± 0.13 |
